Assay results reported in PubChem BioAssay (NCI).
The panel holds about 79,000 compounds, 15% with a hit somewhere; the sample as a whole holds those more often. Active and inactive are the calls of the source. No stated cut-off is given here; in the data, active means growth inhibition above about 70%; inactive means the rest.

Columns and labels:
[1] = NCI Yeast Anticancer Drug Screen. Data for the rad50 strain (AID 155);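 further: 0% = growth of vehicle-only cultures of the same strain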; conditions: S. cerevisiae rad50 strain growth inhibition, active compounds read high
In short: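 Inhibition values express reduced yeast growth in compound-treated cultures relative to vehicle-treated controls.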

[2] = NCI Yeast Anticancer Drug Screen. Data for the mec2-1 strain (AID 157); conditions: S. cerevisiae mec2-1 strain, active compounds read high
In short: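 Readout is yeast growth inhibition, normalised to vehicle-treated controls, in the mec2-1 strain exposed to compound.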

[3] = NCI Yeast Anticancer Drug Screen. Data for the sgs1 mgt1 strain (AID 161);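 further: 0% = growth of cultures given vehicle only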; conditions: S. cerevisiae sgs1 mgt1 strain, active compounds read high
In short: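 Percent growth inhibition was derived by comparing compound-exposed mutant yeast with vehicle-exposed cultures. The strain carries alterations in DNA damage repair.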

[4] = NCI Yeast Anticancer Drug Screen. Data for the cln2 rad14 strain (AID 165);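 further: 0% = growth equal to vehicle treated cultures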; conditions: S. cerevisiae cln2 rad14 strain, active compounds read high
In short: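 Relative to vehicle controls, growth inhibition of compound-treated cln2 rad14 yeast was recorded.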

[5] = NCI Yeast Anticancer Drug Screen. Data for the bub3 strain (AID 167); conditions: S. cerevisiae bub3 mutant strain, active compounds read high
In short: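 Steps: expose the mutant yeast strain to compound; grow alongside vehicle-treated cultures; measure growth; express inhibition against the vehicle cultures.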

[6] = NCI Yeast Anticancer Drug Screen. Data for the mlh1 rad18 strain (AID 175); conditions: S. cerevisiae mlh1 rad18 strain growth inhibition, active compounds read high
In short: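 Test agents were incubated with a yeast strain of defined genotype (DNA damage repair defect). Inhibition of growth was derived by comparison with vehicle-exposed cultures.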

[7] = at 5.0 µM (retest, dose inferred, filed as 0.5)
[8] = at 50.0 µM (retest, dose inferred, filed as 5.0)

Measured: growth inhibition

Nc1ccc(C(=O)N/C(=C\c2ccc3c(c2)OCO3)c2nc3ccccc3s2)cc1
inactive: [1]; [7] 23% | [2]; [7] -2% | [3]; [7] 54% | [4]; [7] 15% | [5]; [7] 32% | [6]; [7] 30%
active: [1]; [8] 99% | [1]; at 50.0 µM 97.2% | [2]; [8] 99% | [2]; at 50.0 µM 98.5% | [3]; [8] 99% | [3]; at 50.0 µM 98.2% | [4]; [8] 98% | [4]; at 50.0 µM 96.3% | [5]; [8] 98% | [5]; at 50.0 µM 97.4% | [6]; [8] 98% | [6]; at 50.0 µM 98.4%

COC(=O)n1c(C[P+](c2ccccc2)(c2ccccc2)c2ccccc2)cc2ccccc21
active: [1]; [7] 89% | [1]; [8] 100% | [1]; at 50.0 µM 99.2% | [2]; [7] 90% | [2]; [8] 100% | [2]; at 50.0 µM 99.6% | [3]; [7] 79% | [3]; [8] 99% | [3]; at 50.0 µM 99.5% | [4]; [7] 91% | [4]; [8] 99% | [4]; at 50.0 µM 98.1% | [5]; [7] 95% | [5]; [8] 100% | [5]; at 50.0 µM 99.4% | [6]; [7] 90% | [6]; [8] 99% | [6]; at 50.0 µM 99%

CNc1nc(N)nc(N(C)c2ccc(Br)cc2)c1N=O
inactive: [1]; [7] 22% | [1]; at 50.0 µM 68.2% | [2]; [7] 40% | [2]; [8] 58% | [2]; at 50.0 µM 12.3% | [3]; [7] 11% | [3]; [8] 32% | [3]; at 50.0 µM 17.6% | [4]; [7] 16% | [4]; [8] 33% | [4]; at 50.0 µM -30.7% | [5]; [7] 20% | [5]; [8] 64% | [5]; at 50.0 µM 21.2% | [6]; [7] 36% | [6]; at 50.0 µM 43.9%
active: [1]; [8] 71% | [6]; [8] 79%

O=Nc1c2n[nH]c1CCCCCCCCC2
inactive: [1]; [7] 24% | [2]; [7] 45% | [3]; [7] 56% | [4]; [7] 23% | [5]; [7] 37%
active: [1]; [8] 99% | [1]; at 50.0 µM 99.4% | [2]; [8] 99% | [2]; at 50.0 µM 99.4% | [3]; [8] 99% | [3]; at 50.0 µM 99.5% | [4]; [8] 99% | [4]; at 50.0 µM 99.5% | [5]; [8] 99% | [5]; at 50.0 µM 99.3% | [6]; [7] 75% | [6]; [8] 99% | [6]; at 50.0 µM 96.8%

Cc1ccc(NC(=O)CSC(N)=O)cc1C
inactive: [1]; [7] 4% | [1]; [8] 22% | [2]; [7] 1% | [2]; [8] 40% | [3]; [7] 1% | [3]; [8] 30% | [4]; [7] 1% | [4]; [8] 9% | [4]; at 50.0 µM 58.5% | [5]; [7] 5% | [5]; [8] 69% | [6]; [7] 8% | [6]; [8] 20%
active: [1]; at 50.0 µM 81.5% | [2]; at 50.0 µM 70.1% | [3]; at 50.0 µM 87.3% | [5]; at 50.0 µM 86.2% | [6]; at 50.0 µM 72%

O=C(/C=C/c1ccccc1)c1ccc(NCc2nc3ccccc3[nH]2)cc1
active: [1]; [8] 74% | [1]; at 50.0 µM 70.7% | [2]; at 50.0 µM 77% | [3]; [8] 82% | [3]; at 50.0 µM 84% | [4]; [8] 80% | [4]; at 50.0 µM 84.8% | [5]; [8] 85% | [5]; at 50.0 µM 76.7% | [6]; [8] 80%
inactive: [1]; [7] -28% | [2]; [7] -62% | [2]; [8] 61% | [3]; [7] -23% | [4]; [7] -20% | [5]; [7] -8% | [6]; [7] -35% | [6]; at 50.0 µM 68.8%

Cc1cc2c(Br)cc(Br)c(O)c2nc1C(=O)c1ccccc1
active: [3]; [8] 90% | [4]; [8] 80% | [5]; [8] 87%
inactive: [1]; [7] 23% | [1]; [8] 39% | [1]; at 50.0 µM 31.8% | [2]; [7] 16% | [2]; [8] 38% | [2]; at 50.0 µM 19.5% | [3]; [7] 37% | [3]; at 50.0 µM 35.8% | [4]; [7] 33% | [4]; at 50.0 µM 43.9% | [5]; [7] 20% | [5]; at 50.0 µM 29.9% | [6]; [7] 32% | [6]; [8] 33% | [6]; at 50.0 µM 21.8%

O=S1(=O)C(C(O)(c2ccccc2)c2ccccc2)CCCN1c1ccccc1 (stereo not given)
active: [1]; at 50.0 µM 76.5% | [3]; at 50.0 µM 70.5%
inactive: [1]; [7] 4% | [1]; [8] 32% | [2]; [7] -8% | [2]; [8] 0% | [2]; at 50.0 µM 31.4% | [3]; [7] -1% | [3]; [8] 16% | [4]; [7] 1% | [4]; [8] -19% | [4]; at 50.0 µM 12.2% | [5]; [7] 0% | [5]; [8] 3% | [5]; at 50.0 µM 21.4% | [6]; [7] -2% | [6]; [8] -87% | [6]; at 50.0 µM 25.4%

CC(=O)Nc1ccc2c(c1)C(=Nc1ccc(F)cc1)c1ccccc1-2
inactive: [1]; [7] 7% | [1]; at 50.0 µM 54.1% | [2]; [7] 0% | [2]; at 50.0 µM 4.35% | [3]; [7] 2% | [3]; [8] 62% | [3]; at 50.0 µM 14.3% | [4]; [7] -1% | [4]; at 50.0 µM 40.4% | [5]; [7] -4% | [5]; [8] 47% | [5]; at 50.0 µM 45.4% | [6]; [7] 0% | [6]; at 50.0 µM 50.7%
active: [1]; [8] 83% | [2]; [8] 84% | [4]; [8] 74% | [6]; [8] 94%

CCC[CH2][Sn]([CH2]CCC)([O]N(C)C(=O)c1ccc(Br)cc1)[O]N(C)C(=O)c1ccc(Br)cc1
active: [1]; [8] 98% | [1]; at 50.0 µM 89.5% | [2]; [7] 87% | [2]; [8] 99% | [2]; at 50.0 µM 90.2% | [3]; [8] 95% | [3]; at 50.0 µM 92.8% | [4]; [8] 98% | [4]; at 50.0 µM 90.7% | [5]; [8] 97% | [5]; at 50.0 µM 90.7% | [6]; [7] 90% | [6]; [8] 98% | [6]; at 50.0 µM 90.5%
inactive: [1]; [7] 63% | [3]; [7] 33% | [4]; [7] 27% | [5]; [7] 37%
